Assay results: PubChem BioAssay AID1159580 (chemical genetic matrix, 2015)
The whole screen tested about 5,500 compounds, of which about 2,000 (36%) were called active. Inconclusive results (about 18%) are left out. This is one part of the list. Unmarked numbers belong to inactive results. Cut-off read from the data, not from the text of the source: active = normalized growth mostly below about 0.91 (no sharp cut-off); inconclusive = no clear call, values can overlap the other calls; inactive = mostly above about 0.92.

Assay: chemical genetic growth profiling, strain panel (AID 1159580);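 note: tested at 20 µM; growth read once vehicle control cultures reached saturation at 30 °C; 1 = growth at the plate median or of vehicle wells; lower values mean less growth of the strain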
Conditions: growth OD
[1] = S. cerevisiae deletion strains, locus YAL013W, strain DEP1, stronger effect = lower value
[2] = S. cerevisiae deletion strains, locus YBR229C, strain ROT2, stronger effect = lower value
[3] = S. cerevisiae deletion strains, locus YDL101C, strain DUN1, stronger effect = lower value
[4] = S. cerevisiae deletion strains, locus YDR150W, strain NUM1, stronger effect = lower value
[5] = S. cerevisiae deletion strains, locus YEL061C, strain CIN8, stronger effect = lower value
[6] = S. cerevisiae deletion strains, locus YGR078C, strain PAC10, stronger effect = lower value
[7] = S. cerevisiae deletion strains, locus YHR030C, strain SLT2, stronger effect = lower value
[8] = S. cerevisiae deletion strains, locus YHR087W, strain rtc3, stronger effect = lower value
[9] = S. cerevisiae deletion strains, locus YJL187C, strain SWE1, stronger effect = lower value
[10] = S. cerevisiae deletion strains, locus YJR043C, strain POL32, stronger effect = lower value
[11] = S. cerevisiae deletion strains, locus YJR075W, strain HOC1, stronger effect = lower value
[12] = S. cerevisiae deletion strains, locus YKL190W, strain CNB1, stronger effect = lower value
[13] = S. cerevisiae deletion strains, locus YLR039C, strain RIC1, stronger effect = lower value
[14] = S. cerevisiae deletion strains, locus YLR058C, strain SHM2 (second series), stronger effect = lower value
[15] = S. cerevisiae deletion strains, locus YLR085C, strain ARP6, stronger effect = lower value
[16] = S. cerevisiae deletion strains, locus YLR262C, strain YPT6, stronger effect = lower value
[17] = S. cerevisiae deletion strains, locus YML094W, strain GIM5, stronger effect = lower value
[18] = S. cerevisiae deletion strains, locus YMR219W, strain ESC1, stronger effect = lower value
[19] = S. cerevisiae deletion strains, locus YMR263W, strain SAP30, stronger effect = lower value
[20] = S. cerevisiae deletion strains, locus YNL153C, strain GIM3, stronger effect = lower value
[21] = S. cerevisiae deletion strains, locus YNL298W, strain CLA4 (second series), stronger effect = lower value
[22] = S. cerevisiae deletion strains, locus YNL322C, strain KRE1, stronger effect = lower value
[23] = S. cerevisiae deletion strains, locus YNR030W, strain Alg12, stronger effect = lower value
[24] = S. cerevisiae deletion strains, locus YPL055C, strain LGE1, stronger effect = lower value
[25] = S. cerevisiae deletion strains, locus YPL241C, strain CIN2, stronger effect = lower value
[26] = S. cerevisiae deletion strains, locus YPR135W, strain CTF4, stronger effect = lower value

What does the source list for `COc1ccccc1N1CCN(S(=O)(=O)c2cc(C)c(Cl)cc2C)CC1`?
normalized growth [1]: 0.985; normalized growth [2]: 0.991; normalized growth [3]: 0.957; normalized growth [4]: 0.958; normalized growth [5]: 0.994; normalized growth [6]: 0.97; normalized growth [7]: 1.01; normalized growth [8]: 0.959; normalized growth [9]: 0.991; normalized growth [10]: 1; normalized growth [11]: 0.989; normalized growth [12]: 0.987; normalized growth [13]: 0.981; normalized growth [14]: 0.988; normalized growth [15]: 1.01; normalized growth [16]: 0.976; normalized growth [17]: 0.958; normalized growth [18]: 1; normalized growth [19]: 1; normalized growth [20]: 0.996; normalized growth [21]: 0.982; normalized growth [22]: 0.994; normalized growth [23]: 0.982; normalized growth [24]: 0.953; normalized growth [25]: 1.06; normalized growth [26]: 0.874; normalized growth (S. cerevisiae strains, strain wild type, stronger effect = lower value): 0.985

What does the source list for `CC1=C(OS(=O)(=O)c2cc(C)c(Cl)cc2Cl)C(=O)CC1`?
normalized growth [1]: 0.993; normalized growth [2]: 0.956; normalized growth [3]: 0.968; normalized growth [4]: 0.986; normalized growth [5]: 1; normalized growth [6]: 0.98; normalized growth (S. cerevisiae deletion strains, locus YGR229C, strain SMI1, stronger effect = lower value): 0.968; normalized growth [7]: 0.85; normalized growth [8]: 0.974; normalized growth [9]: 0.986; normalized growth [10]: 0.991; normalized growth [11]: 0.984; normalized growth [12]: 0.976; normalized growth [13]: 0.849; normalized growth [14]: 0.968; normalized growth [15]: 0.955; normalized growth [16]: 0.866; normalized growth [17]: 1; normalized growth [18]: 0.985; normalized growth [19]: 0.977; normalized growth [20]: 0.971; normalized growth [21]: 0.914; normalized growth [22]: 0.97; normalized growth [23]: 0.968; normalized growth (S. cerevisiae deletion strains, locus YOL006C, strain TOP1, stronger effect = lower value): 0.897; normalized growth [24]: 1.24 [resistant] (active); normalized growth [25]: 0.98; normalized growth [26]: 0.87
